Test results as given in PubChem BioAssay.
Activity calls are given as the source filed them.

Columns and labels:
Albumin (Bos taurus) = Albumin (Bos taurus) (UniProt P02769); assay: compounds binding labelled BSA control protein – biochemical, small-molecule microarray, Alexa647 label, 635/667 nm fluorescence, artefact control for SMM control protein annotation, profiling panel (AID 1118); conditions: BSA-A647 binding, fluorescence 635 nm, higher = more signal;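 also: score merges 667 nm emission intensity and signal-to-noise per printed compound spot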
Chain of Albumin (Bos taurus) (P02769 whole entry, looked up): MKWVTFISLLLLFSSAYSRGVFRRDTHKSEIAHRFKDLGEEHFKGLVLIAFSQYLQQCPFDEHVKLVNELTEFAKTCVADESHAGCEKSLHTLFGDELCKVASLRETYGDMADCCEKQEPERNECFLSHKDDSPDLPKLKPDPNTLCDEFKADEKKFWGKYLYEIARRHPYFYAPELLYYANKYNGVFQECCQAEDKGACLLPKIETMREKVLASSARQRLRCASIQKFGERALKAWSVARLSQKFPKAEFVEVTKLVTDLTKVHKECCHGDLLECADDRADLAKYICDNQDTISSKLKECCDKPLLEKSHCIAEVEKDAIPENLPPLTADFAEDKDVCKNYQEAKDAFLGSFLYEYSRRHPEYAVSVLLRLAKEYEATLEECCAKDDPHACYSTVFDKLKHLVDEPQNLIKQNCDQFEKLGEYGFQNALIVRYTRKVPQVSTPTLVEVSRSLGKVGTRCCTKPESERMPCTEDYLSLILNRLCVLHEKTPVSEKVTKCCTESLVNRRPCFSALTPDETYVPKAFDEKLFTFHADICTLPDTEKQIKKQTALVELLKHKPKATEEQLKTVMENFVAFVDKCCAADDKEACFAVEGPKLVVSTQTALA

[1] = probe aXIP binding to arrayed compounds – biochemical, NeuroSMM set, 635/667 nm fluorescence, primary screen (AID 1119); conditions: small-molecule microarray, higher = more signal, called active from +8 up or from −8 down;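 also: probe is the protein aXip251-270 applied at 1 µg/mL to compound-printed slides; binding of probe to printed compounds measured as 667 nm fluorescence plus signal to noise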
[2] = probe aNOTCH3 binding on compound microarray – biochemical, small-molecule microarray, 635/667 nm fluorescence, primary screen (AID 1120); conditions: higher = more signal;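 also: probe is a biotin-tagged antibody raised against NOTCH3 rather than NOTCH3 protein; score merges spot fluorescence near 667 nm with spot signal to noise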
[3] = probe aNOTCH2 binding on compound microarray – biochemical, small-molecule microarray, 635/667 nm fluorescence, primary screen (AID 1121); conditions: higher = more signal;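 also: score merges feature fluorescence read at 667 nm with its signal to noise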
[4] = target: Carbonic anhydrase 2 (Homo sapiens) (UniProt P00918); assay: compounds binding carbonic anhydrase 2 – biochemical, small-molecule microarray, Alexa647-labelled CAII, profiling panel (AID 1122); conditions: CAII-A647 binding fluorescence, higher = more signal
[5] = COS7 lysate on small-molecule microarray, probe aHis, 635 nm (AID 1123); conditions: COS7 cell lysate, fluorescence, higher = more signal;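 also: z-score combines 667nm fluorescence intensity with signal-to-noise per printed compound spot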
[6] = probe aLAP1 signal on lysate-treated microarray – cell lysate, small-molecule microarray, COS7 lysate, primary screen (AID 1124); conditions: probe aLAP1, fluorescence, higher = more signal;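 also: lysate comes from COS7 cells expressing LAP1 and is applied at 0.3 µg/mL; score merges spot fluorescence near 667 nm with signal-to-noise over triplicate slides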
Sam68 (KHDRBS1) = assay: compounds binding KHDRBS1 protein – biochemical, small-molecule microarray, 635 nm fluorescence, primary screen (AID 1125); conditions: higher = more signal;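 also: score merges 667 nm channel intensity with signal to noise over triplicate slides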
[7] = test system: Chordin-like protein 2 (CHRDL2); assay: compounds binding chordin-like 2 – biochemical, small-molecule microarray, 635 nm fluorescence, primary screen (AID 1126); conditions: fluorescence 635 nm, higher = more signal;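 also: printed compound slides probed with Chrdl2 protein at 4 µg/mL for 1 h at 4 C; score merges 667 nm emission intensity with signal to noise over three replicate slides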
[8] = target: Concanavalin-A (Canavalia ensiformis) (UniProt P02866); assay: compounds binding concanavalin A lectin – biochemical, small-molecule microarray, Alexa647 label, 635 nm, artefact control for SMM control protein annotation, primary screen (AID 1127); conditions: ConA-A647 binding fluorescence, higher = more signal;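 also: z combines 667 nm emission intensity with signal-to-noise across three replicate slides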
Chain of Concanavalin-A (Canavalia ensiformis) (P02866 whole entry, looked up): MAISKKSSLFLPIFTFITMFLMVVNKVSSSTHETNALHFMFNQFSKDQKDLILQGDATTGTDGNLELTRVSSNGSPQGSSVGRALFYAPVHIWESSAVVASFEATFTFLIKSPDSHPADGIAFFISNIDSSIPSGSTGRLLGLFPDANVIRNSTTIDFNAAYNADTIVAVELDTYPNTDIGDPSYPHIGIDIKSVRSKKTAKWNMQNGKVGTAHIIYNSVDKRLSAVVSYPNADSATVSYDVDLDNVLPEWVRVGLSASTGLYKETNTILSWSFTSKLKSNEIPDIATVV

[9] = compounds binding Alexa647 anti-His antibody – biochemical, small-molecule microarray, 635 nm fluorescence, artefact control for SMM control protein annotation, primary screen (AID 1128); conditions: higher = more signal;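 also: score merges feature fluorescence with signal-to-noise for each printed compound spot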
[10] = test system: Human papillomavirus type 1a E7 protein (residues 1-88); assay: HPV1a E7 small-molecule binders, primary screen, biochemical, small-molecule microarray, residues 1-88, 635 nm (AID 1129); conditions: small-molecule microarray binding, fluorescence 635 nm; higher = more signal
[11] = target: Focal adhesion kinase 1 (Homo sapiens) (UniProt Q05397); assay: PTK2 protein binding on printed compound slides – biochemical, small-molecule microarray, 635/667 nm fluorescence, BSA, DTT, primary screen (AID 1130); conditions: 635 nm fluorescence, higher = more signal;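 also: composite of spot emission at 667 nm and signal to noise over triplicate slides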
Chain of Focal adhesion kinase 1 (Homo sapiens) (Q05397 whole entry, looked up): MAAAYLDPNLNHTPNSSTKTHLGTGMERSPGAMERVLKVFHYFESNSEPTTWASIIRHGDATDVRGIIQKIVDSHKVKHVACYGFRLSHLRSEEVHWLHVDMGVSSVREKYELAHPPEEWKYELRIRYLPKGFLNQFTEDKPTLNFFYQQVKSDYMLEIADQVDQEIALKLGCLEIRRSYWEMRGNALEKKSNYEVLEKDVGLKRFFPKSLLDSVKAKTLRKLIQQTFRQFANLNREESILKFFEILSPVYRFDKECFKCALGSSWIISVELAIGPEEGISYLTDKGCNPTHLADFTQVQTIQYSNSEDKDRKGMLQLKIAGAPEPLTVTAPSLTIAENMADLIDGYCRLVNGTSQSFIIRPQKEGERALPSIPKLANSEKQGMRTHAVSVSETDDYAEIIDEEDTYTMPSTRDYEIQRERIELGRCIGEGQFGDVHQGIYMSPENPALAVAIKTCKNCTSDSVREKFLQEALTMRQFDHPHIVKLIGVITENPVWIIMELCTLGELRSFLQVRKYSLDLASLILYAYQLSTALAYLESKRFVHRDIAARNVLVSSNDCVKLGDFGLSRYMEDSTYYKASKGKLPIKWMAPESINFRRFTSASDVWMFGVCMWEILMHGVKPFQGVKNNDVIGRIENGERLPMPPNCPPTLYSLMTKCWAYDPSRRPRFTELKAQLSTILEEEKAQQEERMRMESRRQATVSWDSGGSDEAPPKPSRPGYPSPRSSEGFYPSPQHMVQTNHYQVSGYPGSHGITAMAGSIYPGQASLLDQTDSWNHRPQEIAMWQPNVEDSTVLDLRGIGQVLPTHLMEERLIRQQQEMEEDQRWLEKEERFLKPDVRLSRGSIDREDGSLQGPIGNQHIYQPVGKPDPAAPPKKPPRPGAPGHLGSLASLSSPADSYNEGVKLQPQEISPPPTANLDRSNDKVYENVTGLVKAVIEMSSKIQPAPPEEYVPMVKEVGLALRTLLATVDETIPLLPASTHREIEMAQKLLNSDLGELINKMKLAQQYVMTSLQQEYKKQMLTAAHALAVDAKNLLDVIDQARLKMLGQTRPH

[12] = test system: Fibrinogen (Alexa647-labelled); assay: Alexa647-fibrinogen binding to printed small molecules – biochemical, small-molecule microarray, 635/667 nm fluorescence, artefact control for SMM control-protein annotation, profiling panel (AID 1131); conditions: fibrinogen-A647 binding fluorescence, higher = more signal;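 also: z-score merges 667 nm fluorescence with per-spot signal-to-noise over triplicate slides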
[13] = target: Follistatin (Homo sapiens) (UniProt P19883); assay: FST protein binding to printed compounds – biochemical, small-molecule microarray, 635/667 nm fluorescence, primary screen (AID 1132); conditions: 635 nm fluorescence, higher = more signal
Chain of Follistatin (Homo sapiens) (P19883 whole entry, looked up): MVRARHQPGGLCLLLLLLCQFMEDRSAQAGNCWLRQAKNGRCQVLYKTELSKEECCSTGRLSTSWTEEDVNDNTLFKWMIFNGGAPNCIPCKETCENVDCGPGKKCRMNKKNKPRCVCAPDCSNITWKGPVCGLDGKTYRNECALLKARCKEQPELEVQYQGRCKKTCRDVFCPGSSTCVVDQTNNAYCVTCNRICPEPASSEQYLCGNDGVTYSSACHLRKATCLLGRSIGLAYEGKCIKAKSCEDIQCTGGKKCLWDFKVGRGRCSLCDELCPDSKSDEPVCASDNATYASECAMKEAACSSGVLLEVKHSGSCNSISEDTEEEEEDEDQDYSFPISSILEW

[14] = target: Fibroblast growth factor 2 (Homo sapiens) (UniProt P09038); assay: basic fibroblast growth factor binding to printed compounds – biochemical, small-molecule microarray, 635/667 nm fluorescence, primary screen (AID 1133); conditions: FGF2, fluorescence 635/667, higher = more signal
Chain of Fibroblast growth factor 2 (Homo sapiens) (P09038 whole entry, looked up): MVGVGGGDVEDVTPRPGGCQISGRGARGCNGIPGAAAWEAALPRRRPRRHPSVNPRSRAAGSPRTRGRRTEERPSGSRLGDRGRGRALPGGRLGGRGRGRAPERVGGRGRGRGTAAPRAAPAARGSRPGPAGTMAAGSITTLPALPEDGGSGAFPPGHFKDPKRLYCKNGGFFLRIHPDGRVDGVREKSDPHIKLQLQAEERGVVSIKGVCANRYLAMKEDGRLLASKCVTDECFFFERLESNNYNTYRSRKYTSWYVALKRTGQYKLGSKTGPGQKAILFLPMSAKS

[15] = JC-1 mitochondrial potential readout, lung cancer cells – cell-based, A549, JC-1 fluorescence, basal, 24 h, 100 nL, profiling panel (AID 1138); conditions: higher = more signal;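 also: A549 lung adenocarcinoma cells under basal conditions with no added stimulus; test concentration not given here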
Lefty1 = Lefty1 protein binding to printed compounds – biochemical, small-molecule microarray, 635/667 nm fluorescence, primary screen (AID 1139); conditions: fluorescence 635/667, higher = more signal
[16] = test system: wheat germ agglutinin (Triticum aestivum), Alexa647-labelled; assay: Alexa647-WGA lectin binding to printed small molecules – biochemical, small-molecule microarray, 635/667 nm fluorescence, artefact control for SMM control-protein annotation, profiling panel (AID 1140); conditions: WGA-A647 binding, 635 nm fluorescence, higher = more signal;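 also: score merges 667 nm feature emission with signal to noise over triplicate slides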
[17] = target: Luciferin 4-monooxygenase (Photinus pyralis) (UniProt P08659); assay: inhibition of purified Photinus pyralis luciferase – biochemical, luminescence, purified enzyme, 2006 set, primary screen (AID 1141); conditions: purified firefly luciferase, SteadyGlo luminescence, 30 min; higher = more signal, called active from +8 up or from −8 down;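 also: cell-free assay with purified firefly luciferase at 100 ng per well in PBS; test concentration not given here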
Chain of Luciferin 4-monooxygenase (Photinus pyralis) (P08659 whole entry, looked up): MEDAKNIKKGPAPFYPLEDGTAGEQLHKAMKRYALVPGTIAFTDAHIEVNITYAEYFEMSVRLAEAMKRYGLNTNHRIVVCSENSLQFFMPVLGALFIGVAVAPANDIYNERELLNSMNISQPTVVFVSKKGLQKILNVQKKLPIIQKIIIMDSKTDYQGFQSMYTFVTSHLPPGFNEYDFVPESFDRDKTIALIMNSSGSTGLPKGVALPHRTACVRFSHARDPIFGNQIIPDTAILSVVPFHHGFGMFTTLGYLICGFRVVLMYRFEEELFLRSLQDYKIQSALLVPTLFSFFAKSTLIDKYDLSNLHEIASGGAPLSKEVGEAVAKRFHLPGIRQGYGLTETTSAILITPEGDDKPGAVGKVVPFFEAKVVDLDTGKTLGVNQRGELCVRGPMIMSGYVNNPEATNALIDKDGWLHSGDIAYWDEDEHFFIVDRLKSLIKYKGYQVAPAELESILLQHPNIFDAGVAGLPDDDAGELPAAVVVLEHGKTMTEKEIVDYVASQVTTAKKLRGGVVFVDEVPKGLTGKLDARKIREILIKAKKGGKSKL

Structure (SMILES)	composite z-score (Albumin (Bos taurus))	composite Z-score [1]	composite z-score [2]	composite z-score [3]	composite z-score [4]	composite z-score [5]	composite z-score [6]	composite z-score (Sam68 (KHDRBS1))	composite z-score [7]	composite z-score [8]	composite z-score [9]	composite z-score [10]	composite z-score [11]	composite z-score [12]	composite z-score [13]	composite z-score [14]	z-score [15]	composite z-score (Lefty1)	composite z-score [16]	z-score [17]
CN(C)CCCNC(=O)[C@@]1(c2ccc([N+](=O)[O-])cc2)CC(=O)N(CC23CC4CC(CC(C4)C2)C3)[C@@H]1c1ccc(CO)cc1	0.0561	-0.137 (inactive)	0.683	0.094	0.49	3.43	0.82	1.3	1.07	1.15	1.03	1.19	0.703	0.807	1.28	0.844	0.742	0.99	0.955	0.292 (inactive)
O=C1OCC=C[C@H]2OC34C=CCN(Cn5nnc6ccccc65)C(=O)[C@H]3N(CCCCCCO)C(=O)[C@@H]4[C@@H]12 (stereo not given in full)	-1.02	0.648 (inactive)	-0.165	-0.126	0.904	0.718	0.79	0.0126	-0.743	-1.01	1.42	-0.238	0.058	-1.49	-0.982	-0.525	0.421	-0.835	-0.544	-0.283 (inactive)
COCCCNC(=O)[C@]1(Cc2ccccc2N=[N+]=[N-])N=C(c2ccc(OCCCO)cc2)O[C@@H]1c1ccccc1N=[N+]=[N-]	0.99	0.0401 (inactive)	0.0348	-0.0372	0.666	2.33	-0.0886	1.3	-0.502	1.09	2.22	1.19	0.356	0.983	0.778	-0.165	-0.214	-0.252	0.676	-3.27 (inactive)
CC(C)C[C@@H]1NC(=O)[C@H]2C[C@@H](C(=O)NCCCCCC[N+](C)(C)C)[C@@H](c3cccc(OCCO)c3)N2C1=O	0.107	0.831 (inactive)	-0.0967	-0.169	0.377	1.02	0.384	0.374	0.964	0.869	2.76	0.381	0.125	-1.08	1.43	1.01	-0.525	0.691	0.432	0.579 (inactive)
C=CC[C@]12N=C(c3ccc(OCCCO)cc3)O[C@H]1c1ccccc1N(C)C2=O	0.0095	2.56 (inactive)	0.336	0.0424	0.308	2.73	1.14	1.21	0.76	0.989	2.7	1.2	1.37	0.325	1.46	0.837	-0.829	0.501	0.675	-7.68 (inactive)
Cc1c(NC(=O)/C(C#N)=C/C=C/c2ccccc2[N+](=O)[O-])c(=O)n(-c2ccccc2)n1C	0.974	-0.148 (inactive)	-0.0903	-0.0234	0.643	1.11	1.04	0.708	0.704	0.761	0.526	0.876	1.01	0.867	0.771	0.334	0.511	0.557	0.154	-4.64 (inactive)
COc1cc(CO)cc(I)c1O[C@H]1C=C(C(=O)NCCO)C[C@@H](N(CC2CCCCC2)C(=O)c2ccc(C(F)(F)F)cc2)[C@@H]1O	0.388	0.527 (inactive)	-0.0921	-0.147	0.055	0.461	0.621	1.27	0.398	0.352	0.0463	0.621	0.0469	0.367	0.578	0.12	0.53	0.784	0.193	-0.795 (inactive)
CCOC(=O)C1=CC[C@@H](c2cc(Cl)ccc2Cl)N(S(=O)(=O)c2ccc(C)cc2)[C@H]1c1ccc(OC)cc1	0.596	0.552 (inactive)	0.258	0.586	0.25	0.515	0.325	-0.0808	-0.362	-1.21	-0.128	-0.199	0.262	-1.17	0.258	-0.413	0.581	-0.526	0.0203	0.953 (inactive)
CCOC(=O)[C@@H]1[C@@H]2C(=O)N(CC)C(=O)[C@@H]2C[C@@H]1Sc1ccccc1	0.663	-0.889 (inactive)	0.191	-0.0297	0.36	1.84	0.68	1.25	-0.235	0.563	1.62	1.2	0.592	0.462	0.329	0.0435	-1.24	0.307	0.402	1.4 (inactive)
CN1C(=O)C2C=CC(C(O)C3CCCCC3)N(N3CCCCC3)C2C1=O (stereo not given)	0.92	1.56 (inactive)	0.196	0.0019	0.663	2.48	0.794	1.3	0.0449	0.927	1.18	1.26	0.542	0.957	1.31	0.182	1.25	0.766	0.774	0.49 (inactive)
